The values that follow come from PubChem BioAssay (NCI).

Some test systems named below: NCI-H23 lung; NCI-H226 lung; NCI-H322M lung; HOP-62 NSCLC; NCI-H460 lung; HOP-92 NSCLC; NCI-H522 lung; A549/ATCC NSCLC; 786-0 renal; COLO 205 colon.
Test in all cases: NCI-60 one-dose screen, 48 h (100 = growth as untreated, 0 = no growth, -100 = all killed)
Holding throughout (conditions): 10 µM unless noted

Where “and” joins values, the source holds several entries; their conditions need not be identical. Equal values may be shown once. About 83,000 compounds went through this panel and 20% of them were active in at least one assay; those are over-represented in the sample as a whole.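 Single-dose data. Exposure time 48 hours. Values below 10 considered active.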 Unmarked numbers belong to inactive results. Calls of active or inactive are those of the source.

On to `COC(=O)[C@H]1Cc2c([nH]c3ccccc23)[C@@H](c2cccs2)N1`, for which the growth in the experiment with NCI-H23 lung is 104%; with NCI-H226 lung, 98.3%; in the experiment on NCI-H322M lung, 100%; in the experiment on HOP-62 NSCLC, 102%; in the experiment with NCI-H460 lung, 105%; with HOP-92 NSCLC it was 105%. For the same compound, the growth in the experiment with NCI-H522 lung is 78.9%; in the experiment on A549/ATCC NSCLC, 103%; in the experiment on 786-0 renal it was 91.4%; with COLO 205 colon, 131%.

Take `Cc1cccc(-c2nnc(SCC(=O)Nc3ncc(Cc4ccccc4)s3)n2N2C(=O)CSC2=S)c1`: the growth is 36.7% with NCI-H23 lung; 31.5% with NCI-H226 lung; 40.1% with NCI-H322M lung; 30.3% in the experiment with HOP-62 NSCLC; 20% with NCI-H460 lung; 8.49% (active) in the experiment with HOP-92 NSCLC. Further, the growth with NCI-H522 lung is 34.5%; in the experiment with A549/ATCC NSCLC it was 7.99% (active); with 786-0 renal it was 29.8%; in the experiment on COLO 205 colon it was 66.6%.

Regarding `CC(=O)Nc1c(I)c(NC(C)=O)c(I)c(C(=O)O)c1I`, the growth in the experiment on NCI-H23 lung is 110%; in the experiment on NCI-H226 lung, 97.4% and 113%; in the experiment on NCI-H322M lung, 102% and 101%; in the experiment with HOP-62 NSCLC it was 112% and 97.9%; in the experiment on NCI-H460 lung, 109% and 103%; in the experiment with HOP-92 NSCLC, 94.3%. Moreover, the growth in the experiment on NCI-H522 lung was 102% and 24.5%; in the experiment on A549/ATCC NSCLC, 105%; in the experiment with 786-0 renal it was 97.3% and 114%; with COLO 205 colon it was 115% and 119%.

In the case of `Cn1cc(-c2nc3c(F)cc4[nH]ncc4c3c3c2CCCC3)c(C(F)F)n1`, the growth is 66.9% in the experiment with NCI-H23 lung; 62.2% in the experiment with NCI-H226 lung; 66.2% in the experiment on NCI-H322M lung; 57.3% in the experiment with HOP-62 NSCLC; 62.3% in the experiment with NCI-H460 lung; 8.14% (active) in the experiment with HOP-92 NSCLC. Besides, the growth with NCI-H522 lung is 26.9%; with A549/ATCC NSCLC, 58.1%; in the experiment with 786-0 renal, 63.9%; in the experiment on COLO 205 colon it was 89.4%.

Turning to `c1cc(NCCCCN2CCOCC2)c2ccc3c(ccc4c(NCCN5CCOCC5)ccnc43)c2n1`, the growth in the experiment with NCI-H23 lung is 70.7%; in the experiment with NCI-H226 lung, 79.6%; in the experiment on NCI-H322M lung, 72.9%; with HOP-62 NSCLC, 81.5%; in the experiment on NCI-H460 lung, 40.8%; in the experiment with HOP-92 NSCLC, 56.8%. For the same compound, the growth in the experiment with NCI-H522 lung was 82.5%; with A549/ATCC NSCLC, 75.9%; in the experiment on 786-0 renal, 79.5%; in the experiment with COLO 205 colon, 90.5%.

As for `CCCCC1COc2cccc3c2N1C=C/C3=C\C(=O)N(C)c1cccc(Cl)c1` (stereo not given), the growth is 97.5% in the experiment on NCI-H23 lung; 100% in the experiment on NCI-H226 lung; 110% in the experiment with NCI-H322M lung; 109% in the experiment with HOP-62 NSCLC; 105% in the experiment with NCI-H460 lung; 92% in the experiment on HOP-92 NSCLC. The growth in the experiment on NCI-H522 lung is 90.1%; in the experiment on A549/ATCC NSCLC, 99.5%; with 786-0 renal it was 99.8%; with COLO 205 colon it was 100%.

With `COc1ccc(-c2nn3c(-c4cc(F)c(Cl)cc4Cl)nnc3s2)cc1`, the growth was 54.1% with NCI-H23 lung; 80% with NCI-H226 lung; 79.2% with NCI-H322M lung; 30.6% in the experiment on HOP-62 NSCLC; 32.5% in the experiment with NCI-H460 lung; 37.6% in the experiment with HOP-92 NSCLC. The growth is 23.1% in the experiment on NCI-H522 lung, 51.1% with A549/ATCC NSCLC, 46.2% in the experiment with 786-0 renal and 62.9% in the experiment on COLO 205 colon.

Consider `[Cu+].[NH-][C@H]1C[N-]C(=O)[C@H]([C@H]2CCN=C(N)N2)[N-]C(=O)/C(=C\NC(N)=O)[N-]C(=O)[C@H](CNC(=O)C[C@@H](N)CCCN)[N-]C(=O)[C@H](CO)[N-]C1=O`, for which the growth in the experiment on NCI-H23 lung was 105%; in the experiment on NCI-H226 lung, 105%; in the experiment with NCI-H322M lung, 106%; in the experiment with HOP-62 NSCLC, 94.8%; in the experiment on NCI-H460 lung, 98.4%; in the experiment on HOP-92 NSCLC it was -8.71% (active). Further, the growth with NCI-H522 lung was 85.6%; in the experiment with A549/ATCC NSCLC, 99.3%; with 786-0 renal it was 102%; in the experiment on COLO 205 colon, 111%.

As for `COc1ccc(/C=N/NC(=O)CN2CCN(c3cc4c(cc3F)c(=O)c(C(=O)O)cn4C3CC3)CC2)cc1O`, the growth was 103% with NCI-H23 lung; 112% with NCI-H226 lung; 102% in the experiment with NCI-H322M lung; 98.9% in the experiment on HOP-62 NSCLC; 105% in the experiment on NCI-H460 lung; 91.8% with HOP-92 NSCLC. The growth with NCI-H522 lung is 80.8%; in the experiment on A549/ATCC NSCLC, 99.5%; in the experiment on 786-0 renal it was 101%; in the experiment on COLO 205 colon, 112%.

`O=C1C(=C(O)c2ccccc2)C(=O)c2ccccc21`: the growth in the experiment on NCI-H23 lung was 103%; in the experiment on NCI-H226 lung it was 104%; in the experiment on NCI-H322M lung it was 109%; in the experiment on HOP-62 NSCLC it was 99.5%; in the experiment with NCI-H460 lung, 116%; with HOP-92 NSCLC, 88%. Also, the growth is 101% in the experiment with NCI-H522 lung, 105% in the experiment with A549/ATCC NSCLC, 95.6% with 786-0 renal and 121% in the experiment on COLO 205 colon.

As for `CC(C)=CCc1cc(O)c(O)c2oc3cc(O)cc(O)c3c(=O)c12`, the growth with NCI-H23 lung was 51.1%; with NCI-H226 lung it was 96.9%; in the experiment on NCI-H322M lung it was 75.1%; in the experiment on HOP-62 NSCLC, 45.9%; in the experiment on NCI-H460 lung it was 25.1%; in the experiment with HOP-92 NSCLC it was 86.9%. Besides, the growth in the experiment with NCI-H522 lung is 58.4%; with A549/ATCC NSCLC, 43.3%; with 786-0 renal it was 64.8%; in the experiment on COLO 205 colon it was 91.7%.

Take `COc1ccc(-c2cc(=O)c3c(O)cc(O)cc3o2)cc1`: the growth in the experiment with NCI-H23 lung is 96.3% and 100%; in the experiment on NCI-H226 lung, 106%; with NCI-H322M lung it was 109% and 103%; with HOP-62 NSCLC it was 113% and 114%; in the experiment on NCI-H460 lung, 104% and 97.2%; in the experiment on HOP-92 NSCLC, 95.4% and 75%. For the same compound, the growth with NCI-H522 lung is 83.2% and 77.9%; in the experiment on A549/ATCC NSCLC it was 97.1% and 94.8%; in the experiment on 786-0 renal, 107%; in the experiment with COLO 205 colon it was 101%.
